# Measured values as given in PubChem BioAssay AID1159580 (chemical genetic matrix, 2015).
# Out of some 5,500 compounds screened, about 2,000 (36%) were called active. Not shown: some 18% with an inconclusive outcome. The list shows a part of the results. A number with no mark means an inactive call. No stated cut-off is given here; in the data, active means normalized growth mostly below about 0.91 (no sharp cut-off); inconclusive means no clear call, values can overlap the other calls; inactive means mostly above about 0.92.
# Assay: chemical genetic growth profiling, strain panel (AID 1159580);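 further: tested at 20 µM; growth read once vehicle control cultures reached saturation at 30 °C; 1 = growth at the plate median or of vehicle wells; lower values mean less growth of the strain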
# Conditions: S. cerevisiae deletion strains, growth OD
# [1] = locus YAL013W, strain DEP1, active compounds read low
# [2] = locus YBR229C, strain ROT2, active compounds read low
# [3] = locus YDL101C, strain DUN1, active compounds read low
# [4] = locus YDR150W, strain NUM1, active compounds read low
# [5] = locus YEL061C, strain CIN8, active compounds read low
# [6] = locus YGR078C, strain PAC10, active compounds read low
# [7] = locus YHR030C, strain SLT2, active compounds read low
# [8] = locus YHR087W, strain rtc3, active compounds read low
# [9] = locus YJR043C, strain POL32, active compounds read low
# [10] = locus YJR075W, strain HOC1, active compounds read low
# [11] = locus YLR039C, strain RIC1, active compounds read low
# [12] = locus YLR058C, strain SHM2 (second series), active compounds read low
# [13] = locus YLR085C, strain ARP6, active compounds read low
# [14] = locus YLR262C, strain YPT6, active compounds read low
# [15] = locus YML094W, strain GIM5, active compounds read low
# [16] = locus YMR219W, strain ESC1, active compounds read low
# [17] = locus YMR263W, strain SAP30, active compounds read low
# [18] = locus YMR307W, strain GAS1, active compounds read low
# [19] = locus YNL153C, strain GIM3, active compounds read low
# [20] = locus YNL298W, strain CLA4 (second series), active compounds read low
# [21] = locus YNL322C, strain KRE1, active compounds read low
# [22] = locus YNR030W, strain Alg12, active compounds read low
# [23] = locus YPL055C, strain LGE1, active compounds read low
# [24] = locus YPL241C, strain CIN2, active compounds read low
# [25] = locus YPR135W, strain CTF4, active compounds read low
structure (smiles),measurement,setting,value
CC(C)c1ccc(NC(=S)NC(=O)c2ccc(C(F)(F)F)cc2)cc1,normalized growth,[1],1
same,normalized growth,[2],1.02
same,normalized growth,"locus YCL061C, strain MRC1, active compounds read low",1.01
same,normalized growth,[3],1.01
same,normalized growth,[4],1
same,normalized growth,[5],1.02
same,normalized growth,[6],1.02
same,normalized growth,"locus YGR229C, strain SMI1, active compounds read low",1.02
same,normalized growth,[7],1.1
same,normalized growth,[8],1.02
same,normalized growth,[9],1.01
same,normalized growth,[10],1
same,normalized growth,"locus YKL190W, strain CNB1, active compounds read low",1.02
same,normalized growth,[11],1.09
same,normalized growth,[12],1.02
same,normalized growth,[13],1.23 [resistant] (active)
same,normalized growth,[14],1.07
same,normalized growth,[15],1.02
same,normalized growth,[16],1.01
same,normalized growth,[17],1
same,normalized growth,[18],1.3
same,normalized growth,"locus YNL128W, strain TEP1, active compounds read low",1.02
same,normalized growth,[19],0.989
same,normalized growth,[20],1.06
same,normalized growth,[21],1.01
same,normalized growth,[22],1.01
same,normalized growth,[23],0.997
same,normalized growth,[24],1.13
same,normalized growth,[25],1.09
O=C(NC(=S)Nc1ccccn1)c1ccccc1,normalized growth,[1],0.962
same,normalized growth,[2],0.948
same,normalized growth,[3],0.942
same,normalized growth,"locus YDL134C, strain PPH21, active compounds read low",0.977
same,normalized growth,[4],0.956
same,normalized growth,[5],0.783 (active)
same,normalized growth,[6],0.962
same,normalized growth,[7],0.401 (active)
same,normalized growth,[8],1
same,normalized growth,[9],0.955
same,normalized growth,[10],0.988
same,normalized growth,[11],0.573 (active)
same,normalized growth,[12],0.976
same,normalized growth,[13],0.428 (active)
same,normalized growth,[14],0.788 (active)
same,normalized growth,[15],0.777 (active)
same,normalized growth,[16],0.964
same,normalized growth,[17],0.993
same,normalized growth,[18],0.476 (active)
same,normalized growth,[19],0.933
same,normalized growth,[20],0.67 (active)
same,normalized growth,[21],1
same,normalized growth,[22],0.8 (active)
same,normalized growth,"locus YOL006C, strain TOP1, active compounds read low",0.213 (active)
same,normalized growth,[23],0.825 (active)
same,normalized growth,[24],0.807 (active)
same,normalized growth,[25],0.552 (active)
